Compound activity: PubChem, several laboratories
This is a sample that favours compounds with a hit; in the whole collection about 3.1% have one here.
KKLEB tox = cytotoxicity in KKLEB CF airway cells, primary screen, cytotoxicity control for CF NF-kB inhibitor project, cell-based, uHTS, fluorescence assay plates | KKLEB CF airway cells viability, ATPlite luminescence, overnight; stronger effect = lower value; cells stimulated with P. aeruginosa culture filtrate | activity change (cytotoxicity), % at 5 µM | actives 0.36% (n = 360,000) | AID 602141, 2011;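 active means corrected activity change at or below -50% at 5 µM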
Peg3 prom inh-1 = Peg3 promoter-driven luciferase inhibitors, primary screen, cell-based, HeLa, luciferase luminescence; AID 588405, 2011; inhibition, % at 20 µM; HeLa PEG-Prom luciferase reporter, overnight; actives 1.7% (n = 360,000);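 active means inhibition of at least 50% at 20 µM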
TRPM1 prom inh = inhibitors of MITF-dependent TRPM1 promoter reporter, primary screen, cell-based, SK-MEL-5, single point, luciferase; SK-MEL-5 TRPM1 promoter luciferase, 24 h; actives 0.83% (n = 330,000); inhibition, % at 12.5 µM;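 active means mean inhibition across replicates of 60% or more, whatever share of single replicates reaches that level; inconclusive means some that reach 60%, reason not given; inactive means mean inhibition across replicates below 60%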
ABHD5 PLIN5 PPI = ABHD5-PLIN5 interaction inhibitors, primary screen, cell lysate, split luciferase complementation, luminescence | Perilipin-5 (Homo sapiens) + 1-acylglycerol-3-phosphate O-acyltransferase ABHD5 (Homo … | Split G. princeps luciferase complementation, 4 h | inhibition, % at 4 µM | actives 0.78% (n = 360,000) | AID 602281, 2012;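 active means inhibition above the mean inhibition across every tested compound plus 3 SD, cut at about 22% in these data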
HIF-2a inh = HIF-2a reporter inhibitors, primary screen, luminescence, 786-0 RCC cells. 786-0 RCC cells HIF-2a reporter, luciferase luminescence, overnight. AID 624352, 2012. inhibition, % at 18.8 µM. actives 0.72% (n = 360,000);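 active means inhibition of the luminescence signal of 40% or more relative to plate controls, in a single-dose primary screen at 18.75 µM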
CF NFkB block = inhibitors of PAF-induced NF-kB signaling, primary screen, cell-based, GFP fluorescence, uHTS. KKLEB NF-kB-GFP reporter, GFP fluorescence overnight. actives 0.86% (n = 360,000). inhibition, % at 5 µM;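 active means at least 50% inhibition at 5 µM, scaled per plate between neutral and stimulator controls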;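 further: PAF is a Pseudomonas aeruginosa culture filtrate used as stimulus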
Peg3 prom inh-2 = Peg3 promoter reporter inhibitors, retest, confirmation, cell-based, HeLa, luciferase reporter, single concentration; shares compounds with Peg3 prom inh-1; HeLa PEG-Prom luciferase reporter, luminescence, overnight; inhibition, % at 20 µM; actives 84% (n = 1,300); AID 602417, 2012;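 active means at 20 µM dose, 40% or more inhibition averaged across four replicates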
CF NFkB inh conf = inhibitors of PAF-induced NF-kB signaling, retest, confirmation, cell-based, GFP fluorescence, single concentration | shares compounds with CF NFkB block | KKLEB CF airway cells, overnight | inhibition, % at 5 µM | actives 64% (n = 1,300) | AID 602472, 2012; in the data active means inhibition above about 40%;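 further: stimulus PAF is a Pseudomonas aeruginosa filtrate and not platelet activating factor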
ABHD5-PLIN5 conf = ABHD5-PLIN5 interaction inhibitors, confirmation, biochemical, luminescence. shares compounds with ABHD5 PLIN5 PPI. inhibition, % at 4 µM. actives 67% (n = 2,200). AID 651612, 2012; in the data active means inhibition above about 23%
HNF4 counter = HNF4 dimerization inhibitors, counter-screen for ABHD5-PLIN5 interaction inhibitor project, biochemical, split-luciferase complementation, luminescence. actives 77% (n = 2,200). shares compounds with ABHD5 PLIN5 PPI. inhibition, % at 4 µM;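 active means mean inhibition across replicate wells exceeding the computed hit threshold, cut at about 13% in these data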;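 further: light from luciferase halves that rejoin when HNF4 fusion proteins dimerize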
Target sequence (P41235 whole entry, looked up, the tested form may be a part): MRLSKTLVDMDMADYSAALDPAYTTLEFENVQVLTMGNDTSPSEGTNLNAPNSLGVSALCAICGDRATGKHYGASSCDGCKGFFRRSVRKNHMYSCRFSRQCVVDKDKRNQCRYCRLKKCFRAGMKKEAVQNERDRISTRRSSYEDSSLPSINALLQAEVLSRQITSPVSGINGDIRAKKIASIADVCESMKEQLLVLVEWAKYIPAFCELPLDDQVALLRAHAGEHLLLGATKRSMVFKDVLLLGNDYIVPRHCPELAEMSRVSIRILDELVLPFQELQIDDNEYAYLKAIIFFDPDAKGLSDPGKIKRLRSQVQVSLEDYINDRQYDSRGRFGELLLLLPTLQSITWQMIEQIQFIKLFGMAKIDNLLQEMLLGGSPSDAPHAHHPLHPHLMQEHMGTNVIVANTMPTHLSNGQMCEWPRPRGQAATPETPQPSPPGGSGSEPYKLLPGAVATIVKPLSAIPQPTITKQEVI
Each line names hits and unclear results; the compound was inactive in the other large screens (follow-up assays come after a bar, where shown).

Cc1csc(NC(=O)c2ccc(Cl)nc2)n1	none
COc1cc(CNCCCN2CCOCC2)cc(Br)c1OCc1ccc(Cl)cc1	Peg3 prom inh-1 99.7, ABHD5 PLIN5 PPI 35.4 | Peg3 prom inh-2 100.3 | ABHD5-PLIN5 conf inactive | HNF4 counter inactive
Cc1ccccc1NC(=O)C(=Cc1ccc(C(=O)O)cc1)C(=O)Nc1ccccc1C	Peg3 prom inh-1 59.4, ABHD5 PLIN5 PPI 27.4, HIF-2a inh 41.7 | Peg3 prom inh-2 50.2 | ABHD5-PLIN5 conf 64.8 | HNF4 counter 45.5
CC(=O)Nc1ccc(NC(=O)c2nc(S(=O)(=O)Cc3ccccc3)ncc2Cl)cc1	KKLEB tox -77.0, Peg3 prom inh-1 101.6, TRPM1 prom inh 87.5, ABHD5 PLIN5 PPI 57.9, CF NFkB block 96.4 | Peg3 prom inh-2 95.5 | ABHD5-PLIN5 conf 81.3 | HNF4 counter 93.7
CCCCNC(=S)N/N=C/c1cccc(OCC)c1O	none
CS(=O)(=O)N(CC(=O)Nc1ccc(F)c(F)c1)c1cccc([N+](=O)[O-])c1	none
c1ccc(-c2cc(-c3nc4ccccc4[nH]3)c3ccccc3n2)cc1	Peg3 prom inh-1 80.9, CF NFkB block 56.3 | Peg3 prom inh-2 89.1 | CF NFkB inh conf inactive
COc1nc(N)c(C#N)c(-c2ccc(N(C)CCC#N)cc2)c1C#N	Peg3 prom inh-1 57.6, CF NFkB block 58.7 | Peg3 prom inh-2 65.6 | CF NFkB inh conf 75.4
CCOc1ccc(-n2cc(-c3ccccc3)c3c(N4CCOCC4)ncnc32)cc1	Peg3 prom inh-1 51.1, CF NFkB block 91.0 | Peg3 prom inh-2 60.2 | CF NFkB inh conf 95.4
Cc1cccc(NC(=O)c2nc[nH]c2C(=O)NCCCCNC(=O)c2[nH]cnc2C(=O)Nc2cccc(C)c2)c1	Peg3 prom inh-1 77.7, CF NFkB block 56.1 | Peg3 prom inh-2 inactive | CF NFkB inh conf inactive
COc1ccc(C(C(=O)NCC2CCCO2)N(Cc2cccs2)C(=O)c2snc(C(N)=O)c2N)cc1 (stereo not given)	Peg3 prom inh-1 51.2, CF NFkB block 54.4 | Peg3 prom inh-2 49.7 | CF NFkB inh conf 50.3
Cc1nn2cc(-c3ccccc3)nc2s1	none
Cc1nnc(NC(=O)C23CC4CC(CC(C4)C2)C3)s1	none
Cc1ccccc1OCCCC(=O)Nc1nncs1	none
COc1cc(/C=C2\C=CC(=O)O2)cc(OC)c1	none
CS(=O)(=O)c1ccc(C(=O)NCCN2C(=O)S/C(=C\c3cccnc3)C2=O)cc1[N+](=O)[O-]	KKLEB tox -68.0, Peg3 prom inh-1 99.2, TRPM1 prom inh 69.5, ABHD5 PLIN5 PPI 55.5, CF NFkB block 78.0 | Peg3 prom inh-2 54.1 | ABHD5-PLIN5 conf 67.5 | HNF4 counter 44.1
CN(C)c1ccc(N=Nc2nc3ccccc3n2C)cc1	KKLEB tox -82.3, Peg3 prom inh-1 103.5, TRPM1 prom inh inconclusive, ABHD5 PLIN5 PPI 34.4 | Peg3 prom inh-2 87.5 | ABHD5-PLIN5 conf 26.5 | HNF4 counter 46.4
Cc1cccc(CNc2ncnc3ccc(-c4ccoc4)cc23)c1	Peg3 prom inh-1 50.1, CF NFkB block 70.3 | Peg3 prom inh-2 40.8 | CF NFkB inh conf 87.1
CC(C)(C)OC(=O)CC(S(=O)(=O)c1ccccc1)S(=O)(=O)c1ccccc1	Peg3 prom inh-1 81.5, CF NFkB block 85.5 (no result: TRPM1 prom inh) | Peg3 prom inh-2 97.1 | CF NFkB inh conf inactive
CCn1cc(C(=O)Nc2ccc(C)cc2[N+](=O)[O-])c(C)n1	none
O=S(=O)(NCc1nnnn1-c1ccc(F)cc1)c1ccc(F)cc1	none (no result: TRPM1 prom inh)
COC1CC(C)C(OC)c2cc(O)cc(c2O)NC(=O)C(C)=CC=CC(C)C(OC(N)=O)C(C)=CC(C)C1OC (stereo not given)	Peg3 prom inh-1 57.4, TRPM1 prom inh 71.5, ABHD5 PLIN5 PPI 42.8 | Peg3 prom inh-2 48.1 | ABHD5-PLIN5 conf 51.7 | HNF4 counter 92.7
Cc1ccc(CC2(OCCN(C)C)CCC(C(C)(C)C)CC2)cc1 (stereo not given)	Peg3 prom inh-1 95.4, ABHD5 PLIN5 PPI 26.4 | Peg3 prom inh-2 100.8 | ABHD5-PLIN5 conf 30.2 | HNF4 counter inactive
CCC(C)Oc1cc(-c2ccnc(Nc3cccc(Cl)c3)n2)ccn1 (stereo not given)	Peg3 prom inh-1 99.9, CF NFkB block 98.8 | Peg3 prom inh-2 92.2 | CF NFkB inh conf 104.6
c1ccc2cc(N3CCCCC3)ccc2c1	none
Cc1ccc(NC(=O)CCC(=O)NNC(=S)Nc2ccccc2)c(C)c1	none
COc1cc2c(cc1OC)C1=C(C#N)CC/C(=N\S(=O)(=O)c3ccccc3)N1CC2	none (no result: TRPM1 prom inh)
CCc1nnc(NC(=O)c2cc3c(s2)CCCCC3)s1	none
COc1ccc(OC)c(S(=O)(=O)Nc2cccc3c(O)cccc23)c1	none (no result: TRPM1 prom inh)
CCOc1ccc(N2C(=O)/C(=C/c3ccccc3)N=C2SC)cc1	none
COc1ccc(NC(=O)c2cc3c(CO)cnc(C)c3oc2=Nc2cccc(F)c2)c(OC)c1	Peg3 prom inh-1 58.8, CF NFkB block 52.0 | Peg3 prom inh-2 inactive | CF NFkB inh conf inactive
O=S(=O)(N(Cc1ccccc1)[C@H](CO)Cc1ccccc1)N(Cc1ccccc1)[C@H](CO)Cc1ccccc1	none
O=C1COc2ccc(C(=O)CSc3nc4ccccc4c(=O)n3-c3ccc(Cl)c(Cl)c3)cc2N1	Peg3 prom inh-1 75.7, CF NFkB block 55.4 | Peg3 prom inh-2 inactive | CF NFkB inh conf inactive
N#C/C(=C\c1ccccc1)C(=O)NC1CC1	none
CC(=O)C1=C(O)C(CSCc2ccccc2)N(C)C1=O (stereo not given)	none
